Experimental findings from the supplement of paper PMC6555819 are described below.

This assay concerns VDR:RXRa (NR concentration 270 nM, RXRa partner concentration 90 nM). Briefly: PBM binding z-score (relative to random genomic background probes); higher = stronger binding; sequences stand for … in GC…GCGATTGACAGCGTAGAATGAAGG
The protocol: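 Protein-binding microarray (Agilent 4x180K custom design, double-stranded 60-nt probes: 5' GC cap, 34-nt variable region, 24-nt constant primer region; full probe sequence given). Purified or IVT nuclear receptor:RXRα heterodimers (3:1 NR:RXRα, mostly 270:90 nM) or homodimers were incubated for 1 h in PBS with 2% milk and no ligand, then detected with Alexa488 antibodies. Fluorescence from o1-orientation probes (~5 replicates averaged) was converted to z-scores against 500 random hg19 background probes. Variable regions are seed direct-repeat (DR0–DR5) sites, all their single-nucleotide variants and half-site ablations.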
Sequence GCGACTGGGGCATCAGCAGGTCACCATAACTTAA gave a PBM binding z-score of 1.75.
The value for ATCTCTAGGTAACAAGTTCACTGAAAGAGAGGAC was 3.26; that for TCATATAGGTAAAGGTGAATGTCGAACGATATGA was 0.919.
Turning to TTACCAAGGTGAAGGTCGTTAATCCCTCTGTAGA, the PBM binding z-score came out at 1.16.
As to GCGACTGGGGCATCAGCAGGTTACAATAACTTAA, the PBM binding z-score was -0.29.
The sequence TCTAGTTGGTCAAAGGGCACACACTCGAAATGCG yielded a PBM binding z-score of 1.78.
The sequence CCTATTAGTTGACCATAAAGGCAACCGAAGCTCG registered a PBM binding z-score of 0.841.
The sequence CCGACTGGGGCAAGGTTACTATAACGCACAGCCA had a PBM binding z-score of 0.0885.
For the sequence CCTAGCAGGCCAATCTGGGTCACTCCAGGCTTGA, the PBM binding z-score came to 0.284.
ATCTCTAGGTAACGTTCAGTGAAAGATCGATAGA returned a PBM binding z-score of 0.101.
Next, CGGCCAAGGTCAGAGAGGTCAGTGAATGCCGAGT: 7.41.
GCTTGTAGATCACGGTTAAGAAAGACTAAGCTAA: the PBM binding z-score is -0.34.
ACAGACAGGTAATGAAGGTAACTCAGGCTATCAT displayed a PBM binding z-score of 0.244.
In the case of ATACCAAGGTGATCGTGCGGTCGTTGATACTAAC, the PBM binding z-score came out at 0.18.
Take GCTGCTAGATCAACTGATGGTCAGCTAAAGCTCG: the PBM binding z-score is -0.766.
ATCTCTAGGTAACAAGTTCAGCGAAAGAGAGGAC yielded a PBM binding z-score of 2.45.
As to TCTTGTAGATCAACAGGTTAAGAAAGCTGGCCAA, the PBM binding z-score is 0.855.
Take CAAACTAGGTCACCGGAAGGTTAAAGTCCGCATG: the PBM binding z-score amounted to 4.29.
For ATCTCTAGGTAAGACACAGTTCAGTGAAGAACGC, the PBM binding z-score was found to be 1.14.
Regarding TCTAGCAGGCCAGAGGGTCACTCAGGAGGTACGG, the PBM binding z-score was found to be 1.56.
In turn, CCTAGCAGGCCAATCTGGCTCACTCAAGGCTTGA gave a PBM binding z-score of -0.563.
The value for TCTAGTTGGTCAAAGGTGACACACTCGAAATGCG was 1.92; that for TAGCCTAGGTGATTCAGGGGCCAGTATAGAAAGC was -0.381.
In turn, CCTACTGGGCCATCAGGTCAGTGATATCAACGTT showed a PBM binding z-score of 0.21.
The value for ACAGACAGGTGAGGGAAGGTAACTCAGCTGGACG was -0.405.
Next, CGTCCAAGGTCAGAGAGGTCAGTGCATGCCGAGT: 7.42; CCAGACATGTGAGAAGGTAACTCAGCCTCGATTA: -0.439; TCTTGTAGATCAAGCAGGTTCAGAAAGCCTGAGT: 1.93.
As to ACTCGGAGGACAACGGTCAGAGCTACGCCAGTGA, the PBM binding z-score is -0.667.
Regarding CCTTACGGGTCACTCCAAGTTATAGCATCGGAGT, the PBM binding z-score was 2.82.
TCTCGGAGGACACGAAGGTCAGAGCCTTCCAGAG yielded a PBM binding z-score of 2.42.
ACTATTAGTTGTCTTAGGGCAACCGATACGACGC showed a PBM binding z-score of -0.0128.
The value for CCTAGCAGGCCAATCTGGGTCACTCACGGCTTGA was 0.411.
As to CCGCCTAGGTCAGGGCCAGTATAGGAGGAACGTT, the PBM binding z-score turned out to be 0.294.
TAGCCTAGGTCATTGGGCCAGTGTAGTACGCATC yielded a PBM binding z-score of 2.12.
For GCTATTAGTTGAAAGGGCGACCGAATGATTCTCG, the PBM binding z-score was -0.17.
With TCTTATAGGTAAATGCTAGGTGAAAGTCCGATCT, the PBM binding z-score is 0.709.
Regarding CCAGACAGGTGAGAAGGCAACTCAGCCTCGATTA, the PBM binding z-score was -0.345.
CGTCCAAGGTCAAAGCTCAGTGAAGAGATGACGG gave a PBM binding z-score of 3.77.
Consider TCCTATAGGTAAAAGGTGAAAGTCGGTGTGGTAA, for which the PBM binding z-score was 1.17.
